Screening data: PubChem, National Center for Advancing Translational Sciences (NCATS)
Sm TGR inh: blocks Schistosoma mansoni thioredoxin glutathione reductase; 360,000 compounds, 3% hits; purified TGR, DTNB reduction, TNB absorbance 405 nm; AID 485364; Q962Y6; Potency, µM (doses to about 114 µM), inactives show at the highest dose activity change, negative = inhibition, most hits filed as inhibitors; note: potency is the fitted concentration of half-maximal effect; % is set by controls: 0 for no effect and ±100 for the full control effect; nearly all actives have a fitted effect of over 60% in size
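Kinetic colorimetric format: TGR-catalysed, NADPH-driven DTNB reduction monitored via TNB absorbance. Enzyme dispensed at 20 nM; compound exposure 15 min at room temperature before reaction start.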
LmPK inh: blocks Leishmania mexicana pyruvate kinase activity; Q27686; Potency, µM (titrated, usually from 57.5 µM), for inactives: top-dose activity change, negative = inhibition, actives largely listed as inhibitors; 290,000 compounds, 0.37% hits; purified LmPK, Kinase-Glo ATP luminescence, 1 h; AID 1721; note: potency is the fitted concentration of half-maximal effect; % is set by controls: 0 for no effect and ±100 for the full control effect
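0.1 nM LmPK, 0.5 mM PEP, 0.1 mM ADP; 50 mM imidazole pH 7.2, 7 mM MgCl2, 50 mM KCl; 1 h RT. Kinase-Glo luminescence readout, normalized to no-enzyme (full inhibition) and uninhibited wells.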
Tb PYK inh: inhibitors of Trypanosoma brucei pyruvate kinase. TbPYK enzyme, Kinase-Glo Plus ATP luminescence, 45 min. 410,000 compounds, 0.12% hits. Potency, µM (series often up to 76.8 µM), without a hit: top-dose activity, negative = inhibition, hits mostly inhibitors; note: potency is the fitted concentration of half-maximal effect; % is set by controls: 0 for no effect and ±100 for the full control effect; nearly all actives have a fitted effect of over 50% in size
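Luminescence from Kinase-Glo Plus, added after a 45-minute room-temperature reaction, served as the end-point read-out. The enzyme and substrate were preincubated with compound before ADP (130 uM final) initiated turnover. Concentration-effect curves came from normalized qHTS data.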
CHX counter: affects cycloheximide protein synthesis inhibition readout, counter-screen; max response, %; 300,000 compounds, 12% hits; cell reporter, cycloheximide protein synthesis inhibition counterscreen; in the data active = max response mostly above about 13%, no sharp cut-off; inactive = mostly below about 14%; note: read at 38.3 µM for the half of the compounds with a filed dose; 0% is about no effect
Shiga inhibitor: Shiga toxin inhibition; 290,000 compounds, 9.2% hits; Vero cells, Shiga toxin protein synthesis inhibition reporter; inhibition, % at 38.7 µM; in the data active = inhibition mostly above about 28%, no sharp cut-off; inactive = mostly below about 43%; note: 0% is about no effect
Giardia FBPA inh: blocks Giardia fructose-bisphosphate aldolase activity; 290,000 compounds, 0.71% hits; purified Giardia FBPA; Potency, µM (highest dose often 59.6 µM), inactives show top-dose activity, negative = inhibition, usual class: inhibitors; AID 2451; A8B2U2; note: potency is the fitted concentration of half-maximal effect; % is set by controls: 0 for no effect and ±100 for the full control effect; nearly all actives have a fitted effect of over 55% in size
Target sequence (A8B2U2 whole entry, looked up): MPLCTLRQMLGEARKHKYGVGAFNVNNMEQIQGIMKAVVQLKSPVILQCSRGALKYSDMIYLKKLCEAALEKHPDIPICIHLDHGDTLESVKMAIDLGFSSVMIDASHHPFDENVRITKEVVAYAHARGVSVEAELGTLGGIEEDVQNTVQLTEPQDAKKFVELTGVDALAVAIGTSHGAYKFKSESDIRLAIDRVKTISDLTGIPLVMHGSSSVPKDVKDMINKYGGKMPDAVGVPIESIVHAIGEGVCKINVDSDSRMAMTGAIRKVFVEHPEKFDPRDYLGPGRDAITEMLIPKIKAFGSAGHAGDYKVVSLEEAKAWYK
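Giardia FBPA (40 nM reagent) was preincubated 10 min at RT with compound (up to 57.5 uM final), then substrate plus GAPDH/TPI/NAD/arsenate coupling system with diaphorase/resazurin was added; resorufin fluorescence (525/598 nm) was read after 20 min.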
The depositor's hits bear a star; ? = inconclusive; . = no result given; [ ] = remark or other dose. Only a selection was taken, and hits are over-represented in it overall. Unless noted, calls come from the whole dose curve; as a rule, active = well fitted curve in the direction sought with a large enough effect; inconclusive = small, poorly fitted or top-dose-only effect, or another doubt; inactive = no such curve, though single readings can be large; an effect the other way counts as inactive or inconclusive.

SMILES | Sm TGR inh | LmPK inh | Tb PYK inh | CHX counter | Shiga inhibitor | Giardia FBPA inh
CCOc1ccc(C(=O)NCC2CCCO2)cc1 (configuration not stated) | 0% | -1% | 0% | 38* | 117* | -10%
O=C(Nc1ccccn1)Nc1ccccc1Cl | 19% | 0% | 1% | 32* | 50* | -1%
FC(F)Oc1ccc(NC(=S)Nn2cnnc2)cc1 | -14% | -3% | ? | 0 | -5 | -24%
C[C@H]1NS(=O)(=O)c2ccc(Br)cc2O[C@H]1c1ccccc1 | . | . | 5% | . | . | .
O=C(CCNC(=O)c1ccccc1Cl)Nc1ccncc1 | 2% | -5% | 3% | -2 | -3 | .
CCOC(=O)c1c(NC(=O)c2noc3c2CC(C(C)(C)C)CC3)sc2c1CCCC2 (configuration not stated) | 1% | . | -6% | . | . | .
COc1cccc(/C=C2\SC(=S)N(CC3CCCO3)C2=O)c1 (configuration not stated) | -2% | -1% | -2% | 26* | 38* | 4%
COc1ccc(C2(c3ccc(OC)cc3)NC(=O)N(CC(=O)Nc3ccccc3)C2=O)cc1 | 2% | 0% | 0% | -1 | -8 | -4%
C[C@H](O)[C@@H]1CN2CCc3c([nH]c4ccccc34)[C@@H]2C[C@@H]1N(C)C(=S)Nc1ccc(C#N)cc1 | . | . | -7% | . | . | .
CCCc1cc(=O)oc2c(CN3CCN(C)CC3)c(O)c(Cl)cc12 | ? | 7% | -1% | -10 | -16 | -7%
COc1ccccc1NC(=O)N1CC(=O)Nc2sc3c(c2C1c1ccccc1)CCCC3 (configuration not stated) | -7% | . | -4% | . | . | .
Cc1ccc(/C=C/C(=O)NCc2ccc3c(c2)OCO3)o1 | 13µM* | 0% | ? | -2 | 4 | 3%
Cc1nn(-c2cccc(C(F)(F)F)c2)c(=O)c2ccccc12 | -20% | 9% | 0% | 16* | . | -5%
CC(C)(C)c1csc(NC(=O)CCc2ccccc2)n1 | -5% | -2% | 5% | 25* | . | 6%
Nc1ccc2nc(N)sc2c1 | . | . | 6% | . | . | .
O=C(CSc1ncnc2sc3c(c12)CCCCC3)NCc1ccco1 | 32µM* | 5% | -1% | 63* | 103* | 12%
CSc1ccccc1NC(=O)c1cccc(S(=O)(=O)N2CCN(C)CC2)c1 | -3% | -8% | -7% | 37* | 32* | .
CCCCCNc1nc(-c2ccccc2)cs1 | 0% | -15% | . | 42* | 80* | -5%
COC(=O)[C@@H](C)NC(=O)c1ccc2oc(CCc3ccccc3)nc2c1 | 12% | -1% | 1% | 51* | 31* | 10%
Cc1ccc(NC(=O)Nc2ccc(Cl)c(Cl)c2)nc1 | 6% | 5% | -2% | 32* | 70* | 1%
CC(NC(=O)c1csc2ccccc12)C1CCCO1 (configuration not stated) | 0% | -4% | -7% | 32* | 63* | 0%
CCOC(=O)c1sc(NC(=O)c2c(C)nn(Cc3ccccc3)c2C)cc1C | -9% | 6% | 0% | 10 | 37 | -14%
O=C(/C=C/c1ccc2ccccc2c1)c1ccoc1 | -5% | 2% | 3% | 34* | 53* | 4%
COc1ccc(C)cc1NS(=O)(=O)c1ccc2c3c(cccc13)C(=O)N2 | 3% | . | -13% | . | . | .
FC(F)Sc1ccc(N=C2NN=C(c3ccc4c(c3)OCCO4)CS2)cc1 | -28% | -1% | . | 25* | 47* | 2%
SMILES | Sm TGR inh | LmPK inh | Tb PYK inh | CHX counter | Shiga inhibitor | Giardia FBPA inh
O=C(C#Cc1ccccc1)Nc1ccc(F)cc1 | -19% | -1% | 2% | 34* | 32* | -5%
CSc1ncc(C(=O)Nc2c(C)cccc2C)c(-c2ccccc2)n1 | 2% | . | 3% | . | . | .
CCOc1ccc2nc(NC(=O)Cc3cccs3)sc2c1 | 3% | -9% | -12% | 40* | 84* | -1%
CC(C)NC(=O)CN1CCN(C(=O)c2ccc3oc(CCCc4ccccc4)nc3c2)CC1 | ? | 2% | 1% | 20* | 28 | .
CC(=O)c1c(C)oc2ccc(N(C(=O)Oc3ccccc3)S(=O)(=O)c3ccc(C(C)(C)C)cc3)cc12 | -5% | . | 1% | . | . | .
Cn1c(SCc2ccc(F)cc2)nnc1-c1cccs1 | -7% | -7% | 6% | 46* | 62 | 10%
CN1CCN(c2ncc3nc(-c4ccc(Cl)cc4)c(=O)n(CCC#N)c3n2)CC1 | . | . | -2% | . | . | 0%
Cn1cnnc1SCCC(=O)Nc1ccc(Cl)cc1 | 4% | 2% | 1% | 1 | 12 | -1%
Cc1c(CC(=O)N[C@H](C(=O)O)C(C)C)c(=O)oc2cc3c(cc12)CCC(C)(C)O3 | 11% | 0% | -19% | 67* | 98* | 2%
CC1(C(=O)OCC(=O)Nc2nc(-c3ccc(F)c(F)c3)cs2)CC1(Cl)Cl (configuration not stated) | 7% | 4% | -7% | 13 | 54* | 4%
Cc1cc(/C([O-])=C(/C(=S)Nc2ccc(F)cc2)[n+]2ccccc2)c(C)n1-c1ccc(F)cc1 | 0% | 0% | -16% | 11 | 12 | -24%
CCC(C)c1ccccc1NC(=O)C(C)OC(=O)CN1C(=O)NC(C)(C)C1=O (configuration not stated) | 1% | . | -2% | . | . | .
Cc1ccc2c(c1)C(c1ccc(F)cc1)N(C(=O)c1ccc(S(=O)(=O)N3CCCCC3)cc1)CC(=O)N2 (configuration not stated) | 5% | . | -5% | . | . | .
Brc1cc2c(cc1/C=N/Nc1nc3ccccc3s1)OCO2 | 4% | 4% | -2% | 21* | 28* | 0%
COc1ccc(N/C=C/C(=O)C(F)(F)F)cc1 | 4% | 4% | -4% | 15 | -58 | -12%
O=C(O)C1CCCN1 (configuration not stated) | . | . | . | -4 | 32 | -13%
CC1C(=O)OC2C1CCC1(C)CCC(=O)C(C)C21 (configuration not stated) | 3.5µM* | -3% | -10% | -1 | -7 | 8%
CC(C)NC(=O)c1nc2c(nnn2Cc2cccc(Cl)c2)c(=O)[nH]1 | 0% | -7% | -8% | -3 | -5 | -9%
CCOc1ccc(NC(=O)CCCn2c(C)c3cnn(-c4ccccc4)c(=O)c3c2C)cc1 | 2% | . | -1% | . | . | .
